# According to PubChem BioAssay (EPA / NIEHS):
# Records with an inconclusive call do not appear. Activity calls are given as the source filed them. Rule for the calls: active = hit-call score of the fitted dose curve at least 0.9, where 1 is the maximum; inconclusive = response in the unintended direction; inactive = score below 0.9.
# What was measured:
# [1] = ACEA_AR_antagonist_AUC_viability: ACEA Biosciences xCELLigence Real-Time Cell Analysis on Androgen Receptor Antagonism for Viability (AID 2283776);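 note: 22Rv1 human prostate cancer cells growing on impedance electrode plates; area under impedance growth curve at 80 h after dosing as viability; hits lower the growth signal relative to DMSO meaning cytotoxicity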
# How it was run: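 Viability endpoint from label-free cell-index monitoring: 22Rv1 cultures treated with an eight-point 1:4 dilution series starting at 100 uM final, AUC at 80 h fitted against DMSO.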
# [2] = ACEA_ER_AUC_viability: ACEA Biosciences xCELLigence Real-Time Cell Analysis on Estrogen Receptor Agonism for Viability (AID 2283782);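 note: hit means loss of impedance signal meaning reduced cell growth or viability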
# How it was run: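 Continuous-exposure impedance cell analysis uses T-47D cells in charcoal-stripped serum, eight 1:4 dilutions topping at 100 uM final, biological duplicate. Area under the growth curve at 80 h is fitted against DMSO baseline.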
# [3] = system: frog Estrogen Receptor (ESR1), gene 398734; assay: ATG_frER1_XSP1: Attagene TRANS-FACTORIAL Multi-Species (XSP1) HepG2 Assay for frog Estrogen Receptor (ESR1) (AID 2283777)
# How it was run: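 After transient transfection and 24 h compound treatment, total RNA from HepG2 cells was reverse-transcribed, amplified, FAM-labeled and resolved by capillary electrophoresis. Signal increases were fitted against DMSO controls.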
# [4] = system: zebrafish Estrogen Receptor (ESR2A), gene 317734; assay: ATG_zfER2a_XSP1: Attagene TRANS-FACTORIAL Multi-Species (XSP1) HepG2 Assay for zebrafish Estrogen Receptor (ESR2A) (AID 2283778)
# How it was run: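 Gain-of-signal reporter transcription readout from GAL4-UAS units in transiently transfected HepG2 cells, 24 h exposure, 3 nM 6-alpha-fluorotestosterone co-present. Detection by RT-PCR with capillary electrophoresis fluorescence.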
# [5] = target: chicken Estrogen Receptor (ESR1), ESR1 (gene 396099) (UniProt P06212); assay: ATG_chERa_XSP1: Attagene TRANS-FACTORIAL Multi-Species (XSP1) HepG2 Assay for chicken Estrogen Receptor (ESR1) (AID 2283779)
# How it was run: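 Gain-of-signal reporter transcription, relative to DMSO, was scored in transiently transfected HepG2 cells after a 24 h dose. Fluorescence intensity of amplified, digested reporter cDNA fragments served as the endpoint.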
# [6] = target: Estrogen receptor (Homo sapiens) (UniProt P03372); assay: ATG_hERa_XSP1: Attagene TRANS-FACTORIAL Multi-Species (XSP1) HepG2 Assay for human Estrogen Receptor (ESR1) (AID 2283780)
# How it was run: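 Reporter transcripts from multiplexed GAL4-UAS units driven by NR-Gal4 chimeras in transiently transfected HepG2 were measured by RT-PCR with capillary electrophoresis 24 h post-dose, with 3 nM 6-alpha-fluorotestosterone present; gain-of-signal relative to DMSO.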
# [7] = system: turtle Estrogen Receptor (ESR1), gene 101933533; assay: ATG_trERa_XSP1: Attagene TRANS-FACTORIAL Multi-Species (XSP1) HepG2 Assay for turtle Estrogen Receptor (ESR1) (AID 2283781)
# How it was run: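 Cell-based chimeric NR-Gal4 transactivation; HepG2; 24 h dosing; mRNA reporter detected by RT-PCR and capillary electrophoresis fluorescence.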
# [8] = system: turtle Androgen Receptor (AR), gene 101947425; assay: ATG_trAR_XSP1: Attagene TRANS-FACTORIAL Multi-Species (XSP1) HepG2 Assay for turtle Androgen Receptor (AR) (AID 2283786)
# How it was run: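 Partial androgen stimulation is provided by 3 nM 6-alpha-fluorotestosterone in a multi-species trans-factorial panel expressing a turtle AR–GAL4 fusion in HepG2. After 24 h, reporter mRNA is measured by RT-PCR and capillary electrophoresis and fitted upward against DMSO.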
# [9] = target: AR (gene 367) (UniProt P10275); assay: ACEA_AR_agonist_80hr: ACEA Biosciences xCELLigence Real-Time Cell Analysis on Androgen Receptor Agonism for Proliferation (AID 2283783);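 note: hits increase impedance growth signal above DMSO baseline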
# How it was run: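 Real-time cell-growth kinetics were recorded by electrode impedance in 22Rv1 cells exposed to test chemicals up to 100 uM final; the 80 h timepoint served as the readout, fitted upward relative to DMSO controls, in biological duplicate.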
# [10] = STM_H9_NormalizedViability: Cytotoxicity Assessment at 120 hours in the Stemina devTOX quickPredict H9 human embryonic stem cell (hESC)-based Assay (AID 2283784)
# How it was run: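 CellTiter-Fluor RFU, background-subtracted, expressed relative to 0.1% DMSO neutral control by plate. Pluripotent H9 cells; treatment with daily re-dosing. Plates carried 1uM methotrexate (positive) and 5 nM methotrexate (negative) references.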
# Sequence of AR (gene 367) (P10275 whole entry, looked up): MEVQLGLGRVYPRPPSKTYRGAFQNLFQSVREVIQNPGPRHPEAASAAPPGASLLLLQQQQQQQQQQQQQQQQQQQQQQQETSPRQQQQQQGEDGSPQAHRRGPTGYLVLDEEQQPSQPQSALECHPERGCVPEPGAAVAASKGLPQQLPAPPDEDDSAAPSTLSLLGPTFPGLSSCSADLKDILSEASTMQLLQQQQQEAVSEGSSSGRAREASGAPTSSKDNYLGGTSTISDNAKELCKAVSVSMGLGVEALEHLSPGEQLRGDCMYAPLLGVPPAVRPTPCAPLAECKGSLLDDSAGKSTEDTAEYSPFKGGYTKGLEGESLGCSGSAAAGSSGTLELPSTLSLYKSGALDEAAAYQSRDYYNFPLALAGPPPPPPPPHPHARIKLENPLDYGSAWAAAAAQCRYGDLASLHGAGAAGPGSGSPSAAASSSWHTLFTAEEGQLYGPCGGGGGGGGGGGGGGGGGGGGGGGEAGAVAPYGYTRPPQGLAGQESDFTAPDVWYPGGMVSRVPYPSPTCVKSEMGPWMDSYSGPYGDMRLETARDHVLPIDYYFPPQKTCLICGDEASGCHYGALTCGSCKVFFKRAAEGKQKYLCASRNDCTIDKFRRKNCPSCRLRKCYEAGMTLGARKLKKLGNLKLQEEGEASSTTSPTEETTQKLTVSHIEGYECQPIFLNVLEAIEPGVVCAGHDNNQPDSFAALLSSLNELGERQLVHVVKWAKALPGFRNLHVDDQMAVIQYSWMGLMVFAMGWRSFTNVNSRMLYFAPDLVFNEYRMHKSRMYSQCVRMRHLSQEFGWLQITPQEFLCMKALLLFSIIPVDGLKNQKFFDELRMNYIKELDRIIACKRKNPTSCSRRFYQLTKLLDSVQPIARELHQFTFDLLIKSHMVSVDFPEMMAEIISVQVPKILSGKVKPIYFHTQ
# Sequence of Estrogen receptor (Homo sapiens) (P03372 whole entry, looked up, the tested form may be a part): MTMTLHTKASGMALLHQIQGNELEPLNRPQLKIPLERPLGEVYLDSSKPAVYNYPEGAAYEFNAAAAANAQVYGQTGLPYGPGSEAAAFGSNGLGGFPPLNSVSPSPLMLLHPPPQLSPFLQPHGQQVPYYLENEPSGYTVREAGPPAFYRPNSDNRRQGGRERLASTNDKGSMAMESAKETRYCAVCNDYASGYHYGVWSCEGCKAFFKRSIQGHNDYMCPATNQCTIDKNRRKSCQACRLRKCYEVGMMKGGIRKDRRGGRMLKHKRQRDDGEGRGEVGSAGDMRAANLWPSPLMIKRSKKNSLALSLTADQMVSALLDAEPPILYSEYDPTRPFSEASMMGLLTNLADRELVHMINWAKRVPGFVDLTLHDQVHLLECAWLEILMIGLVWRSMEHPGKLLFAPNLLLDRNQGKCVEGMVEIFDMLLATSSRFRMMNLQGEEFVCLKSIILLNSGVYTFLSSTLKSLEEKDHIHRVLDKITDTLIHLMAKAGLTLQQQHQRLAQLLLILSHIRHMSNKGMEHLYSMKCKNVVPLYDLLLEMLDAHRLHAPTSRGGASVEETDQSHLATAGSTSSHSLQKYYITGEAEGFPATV
# Sequence of chicken Estrogen Receptor (ESR1), ESR1 (gene 396099) (P06212 whole entry, looked up, the tested form may be a part): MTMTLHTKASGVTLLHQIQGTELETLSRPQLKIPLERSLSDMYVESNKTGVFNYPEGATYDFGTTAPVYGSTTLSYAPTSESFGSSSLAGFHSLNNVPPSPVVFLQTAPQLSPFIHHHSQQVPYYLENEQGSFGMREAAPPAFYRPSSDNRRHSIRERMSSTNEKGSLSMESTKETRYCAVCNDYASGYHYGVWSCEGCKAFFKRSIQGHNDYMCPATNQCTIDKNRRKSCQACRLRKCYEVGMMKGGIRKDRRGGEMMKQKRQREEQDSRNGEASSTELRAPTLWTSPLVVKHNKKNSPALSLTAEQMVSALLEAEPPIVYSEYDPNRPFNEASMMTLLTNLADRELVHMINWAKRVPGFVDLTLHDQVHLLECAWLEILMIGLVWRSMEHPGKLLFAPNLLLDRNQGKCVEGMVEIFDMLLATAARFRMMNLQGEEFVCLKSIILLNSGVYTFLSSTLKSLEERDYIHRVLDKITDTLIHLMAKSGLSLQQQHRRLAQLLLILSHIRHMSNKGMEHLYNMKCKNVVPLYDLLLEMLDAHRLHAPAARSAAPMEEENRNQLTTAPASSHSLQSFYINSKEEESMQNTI
smiles,measurement,setting,value
NC(=O)N=NC(N)=O,AC50,[1],4.59 µM (active)
same,outcome,[2],inactive
Cc1ccc(N/N=c2\c(=O)cc/c(=N/Nc3ccc(S(=O)(=O)O)cc3)c2=O)c(C)c1,AC50,[1],8.3 µM (active)
same,outcome,[2],inactive
CC1=CC[C@H]2C[C@@H]1C2(C)C,outcome,[1],inactive
same,outcome,[2],inactive
CC(=O)[C@H]1[C@H](C#N)C[C@H]2[C@@H]3CC=C4C[C@@H](O)CC[C@]4(C)[C@H]3CC[C@@]21C,outcome,[1],inactive
same,outcome,[2],inactive
C1=Cc2ccccc2C1,outcome,[1],inactive
same,outcome,[2],inactive
OC1CCCC1,AC50,[1],0.475 µM (active)
same,outcome,[2],inactive
C=C[Si](C)(C)O[Si](C)(C)C=C,outcome,[1],inactive
same,outcome,[2],inactive
Cc1cc(C)c(C(=O)O)c(C)c1,outcome,[1],inactive
same,outcome,[2],inactive
CC(C)(C)c1ccc(N)cc1,outcome,[1],inactive
same,outcome,[2],inactive
CC(C)=CCC[C@H](C)CCO,outcome,[1],inactive
same,outcome,[2],inactive
CC/C=C\C/C=C\C/C=C\CCCCCCCC(=O)O,outcome,[1],inactive
same,outcome,[2],inactive
CCCCCCCC[N+](C)(CCCCCCCC)CCCCCCCC,AC50,[1],0.925 µM (active)
same,AC50,[2],1.92 µM (active)
O=C(C(Cl)Cl)N1CCOC12CCCCC2,AC50,[1],11 µM (active)
same,AC50,[2],14.5 µM (active)
CCCCC/C=C\C/C=C\CCCCCCCC(=O)OC,outcome,[1],inactive
same,AC50,[2],65.3 µM (active)
CC(C)(C)c1ccc(-c2ccc(C(C)(C)C)cc2)cc1,outcome,[1],inactive
same,outcome,[2],inactive
O=C(c1ccc(O)cc1)c1ccc(O)cc1O,AC50,[3],0.664 µM (active)
same,AC50,[4],0.426 µM (active)
same,AC50,[5],1.28 µM (active)
same,AC50,[6],1.27 µM (active)
same,AC50,[7],0.879 µM (active)
same,AC50,[8],2.69 µM (active)
CC(CC=O)CCCC(C)(C)O (stereo not given),outcome,[9],inactive
CC(C)c1ccc2c(C(C)C)cc(C(C)C)c(S(=O)(=O)O)c2c1,outcome,[9],inactive
Nc1ccc(N)c(Cl)c1,AC50,[10],18.7 µM (active)
CN(C)c1ccc(N=Nc2ccccc2C(=O)O)cc1,AC50,[10],68.1 µM (active)
